PubChem BioAssay AID743279 (National Center for Advancing Translational Sciences (NCATS), 2014)
The whole screen tested about 360,000 compounds, of which about 17,000 (4.7%) were called active. About 5% were inconclusive and are not listed. For the sample, actives were picked, then their nearest neighbours and some compounds at random. Unmarked numbers belong to inactive results. No stated cut-off is given here; in the data, active means activity change below about -50%; inconclusive means mostly about -30% to -49%; inactive means weaker than that.

assay: qHTS for Inhibitors of Inflammasome Signaling: IL-1-beta AlphaLISA Primary Screen; conditions: THP-1 LPS/ATP IL-1B secretion, 16 h; at 57.5 µM, hits give low values
Method in brief: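 Secreted IL-1B measured by AlphaLISA bead assay after 16 h compound exposure of THP-1 cells; compounds (final up to 57.5 uM) added 1 h before LPS (250 ng/mL) and ATP (1.25 mM) stimulation; lower signal means less secretion.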
On the % scale 0 is the no-effect control and ±100 the full control effect.

Row | Compound | activity change
1 | Cc1ccc(S(=O)(=O)N2C[C@H]3C(=O)C[C@@H](c4cccc5ccccc45)N(S(=O)(=O)c4ccc(C)cc4)[C@H]3C[C@H]2c2ccc(Cl)cc2)cc1 | 0.625%
2 | CCN(CC)C(=O)C1=C(C)N(Cc2ccc(OC)cc2)C(=O)C(CC(=O)NCCCCc2ccccc2)C1 (centres undefined) | -14.3%
3 | NC(c1csc(NC(=O)Nc2cccc(C(F)(F)F)c2)n1)C1CCCCC1 (centres undefined) | -111% (active)
4 | COC(=O)c1ccc(Oc2nc(NC(C)C)nc(SC)n2)cc1 | 19.1%
5 | CCCNC(=O)CCc1c(C)nc2c(c(C)nn2-c2ccccc2)c1C | -2.57%
6 | Cc1ccc2nc(SCC(=O)N3CCN(c4ccccc4)CC3)nc(=O)n2c1 | -22.4%
7 | Cc1ccc(-n2nc(C)c(/C=N/NC(=O)c3cccs3)c2Cl)cc1 | -8.79%
8 | Cc1ccc(N2CCN(C(=O)c3cccs3)CC2)c(C)c1 | -56% (active)
9 | O=C(Nc1ccnn1C1CCN(C/C=C/c2ccc(F)cc2)CC1)C1CCCC1 | -71.6% (active)
10 | O=C1c2cccc3c([N+](=O)[O-])ccc(c23)C(=O)N1CC1CCCO1 (centres undefined) | -98.7% (active)
11 | CC(C)N(C(=O)[C@H]1C[C@H](CC(=O)NCCC2=CCCCC2)C(=O)N2CCc3c([nH]c4cc(CCC(=O)N(C)C)ccc34)[C@]12C)C(C)C | -51.9% (active)
12 | Nc1nc(NCC2CCCO2)nc(Nc2ccccc2F)c1[N+](=O)[O-] (centres undefined) | 0%
13 | COC(=O)[C@]12CCCCC=C1N(Cc1cccc3ccccc13)C(=O)[C@H](CC(=O)N1CCOCC1)C2 | -7.21%
14 | CCOC(=O)CSc1nc(N2CCOCC2)c2c(c1C#N)CC(C(C)C)OC2 (centres undefined) | 56.1%
15 | CC(C)CCNC(=O)c1cccnc1Sc1ccccc1 | -7.52%
16 | NC(Cc1ccccc1)c1csc(Nc2cc(Oc3ccccc3)ncn2)n1 (centres undefined) | 0%
17 | COc1ccc(C(=O)NC(=S)N2CCCCC2c2cccnc2)cc1OC (centres undefined) | -16.3%
18 | Cn1c(=O)c([N+](=O)[O-])c(Oc2ccccc2)c2ccccc21 | -86.4% (active)
19 | C#CCNC(=O)C[C@@H]1C[C@@]2(C(=O)OCC)CCCC=C2N(Cc2ccco2)C1=O | 43.1%
20 | Cc1cn(C2CC(O)C(CO)O2)c(=O)n(CCCc2ccccc2)c1=O (centres undefined) | 0%
21 | CC(C)(C)c1ccc(/C=C/C(=O)NCCCn2ccnc2)cc1 | -13.5%
22 | CCCCNc1nc2c(c(=O)n(C)c(=O)n2C)n1Cc1cccc(OC)c1 | -59.5% (active)
23 | COCCCNC(=O)c1cccc2c(-c3ccc(O)c(OC)c3)coc12 | 2.52%

Row | Compound | activity change
24 | COC(=O)c1c(NC(=O)COc2ccc(Cl)cc2Cl)sc2c1CC(C)(C)NC2(C)C | -99.6% (active)
25 | COCCNC(=O)CSc1nc2sccc2c(=O)n1-c1ccccc1 | 14%
26 | CC12CCCCC1=CC(=O)CC2 (centres undefined) | 13.3%
27 | O=C(NC1CCCCCC1)c1cccnc1Sc1ccc(Cl)cc1 | 1.6%
28 | Cc1ccc(S(=O)(=O)N2CCC(=O)N([C@H](COCc3ccccc3)Cc3ccccc3)CC2)cc1 | 13.2%
29 | C/C(=N\Nc1nncc2ccccc12)c1ccc(Cl)c([N+](=O)[O-])c1 | -6.54%
30 | CCC(=O)NCc1cc(-c2nn(C)c(=O)c3ccccc23)ccc1OC | -12.6%
31 | Cc1nc(N=C(N)N)nc2c(C)cccc12 | -96% (active)
32 | O=C1CCC(=O)N1CCC(=O)N(C(=O)NC1CCCCC1)C1CCCCC1 | -5.97%
33 | COc1ccc(C(=O)NCC2CCCO2)cc1S(=O)(=O)NCc1ccc(Cl)cc1 (centres undefined) | -8.62%
34 | COc1cc(C(O)c2nc(-c3cnn(C)c3)cs2)ccc1F (centres undefined) | 25.9%
35 | O=C(Nc1ccccc1)C1CC(=O)n2c(nc3ccccc32)N1 (centres undefined) | -5.02%
36 | N#CC1=C(N)Oc2cc(O)ccc2C1C1CCCCC1 (centres undefined) | 50.4%
37 | CC1CC(=O)N(CC(=O)Nc2cccc(Cl)c2)c2ccccc2S1(=O)=O (centres undefined) | -6.86%
38 | CCOc1ccc(OCC)c(-c2c(=O)n(OCc3ccc(Cl)cc3)c3ccccc3[n+]2[O-])c1 | -67% (active)
39 | CC(=O)NC(C)c1nc2ccccc2n1Cc1ccccc1F (centres undefined) | 21.9%
40 | Cc1cc([N+](=O)[O-])ccc1NC1CCCC1 | -6.41%
41 | COc1ccccc1N1N=C(c2cccs2)CC1c1ccccc1 (centres undefined) | 24%
42 | FC(F)(F)c1nc(-c2ccccc2)ncc1-c1nnnn1-c1ccccc1 | -66.2% (active)
43 | O=C(Nc1nnc(S(=O)(=O)N2CCCCCC2)s1)c1cccc(Br)c1 | -9.2%
44 | Cc1cccn2c(=O)c3cc(C(=O)NC4CCCCC4)sc3nc12 | -16.1%
45 | Cc1cc(NC(=O)c2cc3ccccc3o2)no1 | 45.3%
46 | CCn1cc(CN2CCC(C(=O)Nc3cccc(-c4cccc(Cl)c4)c3)CC2)c(C)n1 | -53.4% (active)

Row | Compound | activity change
47 | O=C(CCc1ccc(O)cc1)NN=Cc1cc(Br)ccc1O | 137%
48 | CC1(C(=O)NS(=O)(=O)c2ccc(C#N)cc2)CCN1C(=O)CC1CCCC1 (centres undefined) | 4.38%
49 | CNS(=O)(=O)c1cccc(C(=O)OCC(=O)N2c3ccccc3NC(=O)C2(C)C)c1 | 11.2%
50 | Cc1onc(NC(=O)c2ccc([N+](=O)[O-])o2)c1Br | -79.8% (active)
51 | Cc1cc(C)n(-c2ccc(C(=O)O)cc2[N+](=O)[O-])n1 | 40.6%
52 | O=C(CN1C(=O)NC2(CCCCC2)C1=O)NCCc1c[nH]c2ccccc12 | 0%
53 | COc1ccc(-c2cc(C3CCN(c4ncccc4[N+](=O)[O-])CC3)[nH]n2)cc1 | -28.8%
54 | O=S(=O)(Cc1cc(Sc2ccccc2)nc(-c2ccccc2)n1)c1ccccc1 | 0%
55 | C[C@@H](NC(=O)OC(C)(C)C)c1nnc(S(=O)(=O)Cc2ccccc2)o1 | -70.3% (active)
56 | O=C(Nc1ccc(S(=O)(=O)N2CCCCCC2)cc1)c1c(F)cccc1F | -9.91%
57 | COc1ccc(NC(=S)NC2CCS(=O)(=O)C2)cc1 (centres undefined) | 7%
58 | COc1ccc(/C=C/C(=O)NC(=S)N2CCCC(C(N)=O)C2)cc1 (centres undefined) | -22.6%
59 | Cc1cccc(C=CC(=O)c2ccc(Cl)cc2)c1 | -29.5%
60 | Cc1ccc(Nc2nc(-c3ccc(O)cc3O)cs2)nc1 | -66.7% (active)
61 | Cc1cnc(C(=O)OCc2c(C)cc(C(C)(C)C)cc2C)cn1 | -4.05%
62 | CN1CCN(c2ccc3c(c2)OC[C@H](Cc2ccccc2)NS3(=O)=O)CC1 | 2.92%
63 | CC(=O)OCC(C)n1c(=O)c2ccccc2n1C(C)=O (centres undefined) | 21.8%
64 | COc1ccc(NC(=O)c2cc(-c3cc(OC)c(OC)c(OC)c3)nc3ccccc23)c(OC)c1 | 42.6%
65 | CCc1nc2ccc(C(=O)NC3CCN(Cc4ccccc4)CC3)cn2c1N(CC)CCOC | -7.01%
66 | CCOC(=O)[C@]12CCCC=C1N(Cc1ccc3c(c1)OCO3)C(=O)[C@H](CC(=O)NCc1cccs1)C2 | 0%
67 | c1ccc(C2c3[nH]c4ccccc4c3CCN2Cc2cccn2-c2cccnc2)nc1 (centres undefined) | 47.2%
68 | CCOCCCNC(=S)Nc1ccc2nc(N3CCN(CC)CC3)cc(C)c2c1 | 46.7%
69 | O=C1NC[C@H](Cc2ccc(O)cc2)N(C[C@@H]2CCCN2C[C@H](Cc2ccccc2)N2C[C@H](Cc3ccccc3)N(CC3CCCCC3)C(=O)C2=O)C1=O | -15.5%

Row | Compound | activity change
70 | Cn1ccc(=Nc2ccc(NC(=O)c3ccc(N=c4ccn(C)c5ccc([N+](=O)[O-])cc45)cc3)cc2)cc1 | -20.4%
71 | COc1ccccc1CNC(=O)CCCN1C(=O)NC2(CCCC2)C1=O | 10.6%
72 | CC(NC(=O)COc1ccccc1)C(=O)NC1=NCCS1 (centres undefined) | -56.1% (active)
73 | CC(C)(C)c1ccc(/C=C/C(=O)Nc2ncccn2)cc1 | 0%
74 | Cc1ccc(CN2CCC(n3nccc3NC(=O)CCCc3ccccc3)CC2)o1 | 0%
75 | COc1ccc(C(C)=O)cc1CN1C(=O)NC2(CCCCC2C)C1=O (centres undefined) | -5.22%
76 | COc1cccc(CNc2nc(NCc3cccs3)nc3ccsc23)c1 | -4.63%
77 | O=C(CSc1ncn[nH]1)Nc1nsc(-c2ccccc2)n1 | 10.9%
78 | O=C(Nc1ccc(Cl)cc1)N1CCc2[nH]c3ccccc3c2C1 | -18.5%
79 | O=C(NCc1cccnc1)c1cc(C2CCCCN2C(=O)CCc2ccccc2)on1 (centres undefined) | 19.3%
80 | O=C(NCc1cccnc1)C(=O)Nc1nc(-c2ccccc2)cs1 | 17.3%
81 | O=C1CCC(C(=O)N2CCC(O)(c3ccccc3)CC2)CN1CCc1ccccc1 (centres undefined) | -11.9%
82 | OCCC#Cc1ccc(N2C(c3ccsc3)=Cc3ccc(F)cc3C2c2c[nH]c3ccccc23)cc1 (centres undefined) | -15.9%
83 | COc1ccc(CCNC(=O)COC(=O)c2cnc(Cl)c(Cl)c2)cc1 | -11.2%
84 | CCOC(=O)CSc1nccc(N(C)C)c1C#N | -70.3% (active)
85 | O=S(=O)(NCC1CCCO1)c1cnc(Cl)c(Cl)c1 (centres undefined) | -65.5% (active)
86 | Cc1cccc[n+]1CC(=O)c1ccccc1 | 22.7%
87 | Cc1nc(-c2ccc([N+](=O)[O-])cc2)c(-c2ccccc2)o1 | -1.34%
88 | COc1cc(/C=C2\Oc3ccc(C#Cc4ccc(O)cc4)cc3C2=O)cc(OC)c1 | -79.1% (active)
89 | O=C(CCCCCn1c(=S)[nH]c2ccsc2c1=O)NC1CCCCC1 | 7.06%
